Only some compounds are listed: those with a hit (about 9.2% of all), similar ones and a draw of the others.
SMN2 splice enh: enhancers of SMN2 splice variant expression; HEK293 SMN2-luciferase splicing reporter, luminescence, 30-36 h; Potency, µM (highest dose often 46.1 µM), actives largely listed as activators; 210,000 tested, 2.8% active; also: nearly all actives have a fitted effect of over 55% in size
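HEK293 cells carry an SMN2 […]–luciferase reporter in which exon 7 inclusion puts luciferase in frame. Cells were plated 10-12 h before compound addition, then incubated 30-36 h at 37C. ONE-Glo luminescence was read; sodium butyrate at 4.5 mM final served as control.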
NPC1 prom act: activators of NPC1 promoter | 320,000 tested, 2.4% active | Potency, µM (highest dose often 9.22 µM), actives largely listed as activators | Huh7 NPC1 promoter luciferase reporter, 24 h; also: nearly all actives have a fitted effect of over 60% in size
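Stable NPC1-promoter luciferase Huh7 line; cpd (DMSO) 24 h, 37 °C, 5% CO2; Amplite luciferase reagent 10 min RT; luminescence readout. qHTS format.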
ELG1 genotoxic: induces genotoxicity in HEK293T cells with luciferase-tagged ELG1. Potency, µM (series often up to 46 µM), actives largely listed as activators. 330,000 tested, 1.3% active. HEK293T ELG1-luciferase reporter, luminescence, 16 h; also: nearly all actives have a fitted effect of over 60% in size
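HEK293T cells expressing luciferase-tagged ELG1 were treated with compound or DMSO for 16 hr at 37°C. Luciferase activity was then read after 30 min with ONE-Glo at room temperature; rising signal flags genetic stress.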
Rab9 prom act: activators of Rab9 promoter. Potency, µM (titrated, usually from 9.22 µM), hits mostly activators. AID 485297. 320,000 tested, 2.8% active. Huh7 Rab9 promoter-luciferase reporter, luminescence, 24 h; also: nearly all actives have a fitted effect of over 60% in size
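Luminescence read-out: Huh7 cells stably expressing Rab9-luciferase, treated 24 h with compound at 37 °C, then lysed with luciferase reagent for 10 min at ambient before reading.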
FLuc counter: firefly luciferase modulation, counter-screen for miR-21 project | 360,000 tested, 6.9% active | Potency, µM (doses to about 57.5 µM), usual class: inhibitors | purified FLuc, Km substrates, luminescence inhibition; also: nearly all actives have a fitted effect of over 55% in size
Target sequence (P08659 whole entry, looked up): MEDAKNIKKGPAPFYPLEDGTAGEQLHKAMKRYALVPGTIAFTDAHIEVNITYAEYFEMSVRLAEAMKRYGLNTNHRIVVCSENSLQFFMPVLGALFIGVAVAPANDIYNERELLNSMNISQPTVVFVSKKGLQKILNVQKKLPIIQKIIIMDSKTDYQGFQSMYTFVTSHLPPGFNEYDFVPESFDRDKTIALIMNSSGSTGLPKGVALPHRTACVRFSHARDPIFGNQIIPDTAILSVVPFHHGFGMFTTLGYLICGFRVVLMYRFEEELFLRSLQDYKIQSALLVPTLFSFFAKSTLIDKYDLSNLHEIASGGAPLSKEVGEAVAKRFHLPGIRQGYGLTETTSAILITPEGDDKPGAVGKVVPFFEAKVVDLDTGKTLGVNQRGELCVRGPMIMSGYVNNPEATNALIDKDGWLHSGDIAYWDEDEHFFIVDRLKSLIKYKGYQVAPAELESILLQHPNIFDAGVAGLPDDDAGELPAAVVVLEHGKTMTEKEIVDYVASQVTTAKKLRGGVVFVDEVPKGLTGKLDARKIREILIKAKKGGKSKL
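Biochemical qHTS of compounds, final roughly 60 µM downward over six points, against 10 nM purified firefly luciferase using Km concentrations of substrates (10 uM D-luciferin, 10 uM ATP) in Tris acetate pH 7.5 buffer; luminescence output.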
ELG1 repair inh: blocks ELG1-dependent DNA repair in HEK293T cells | AID 504467 | HEK293T ELG1-luciferase reporter, luminescence, 16 h; DNA damage induced by 5-fluorouridine | 330,000 tested, 2.3% active | Potency, µM (top dose mostly 46.1 µM), most hits filed as inhibitors; also: nearly all actives have a fitted effect of over 55% in size
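Reporter activity after DNA damage by 5-fluorouridine is monitored. Compound-treated cells incubate 16 hr at 37 °C, then ONE-Glo is added for 30 min before luminescence reading.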
Numbers stand for hits; . = inactive; ? = inconclusive; / = no result given; [ ] = dose if it differs, or a comment. Calls follow the shape of the dose curve; as a rule, active = well fitted curve in the direction sought with a large enough effect; inconclusive = small, poorly fitted or top-dose-only effect, or another doubt; inactive = no such curve, though single readings can be large; an effect the other way counts as inactive or inconclusive.

SMILES | SMN2 splice enh | NPC1 prom act | ELG1 genotoxic | Rab9 prom act | FLuc counter | ELG1 repair inh
Cc1cccc(-n2c(C)cc(C=C3C(=O)c4ccccc4C3=O)c2C)c1 | . | ? | ? | ? | 0.849µM | ?
CCN1CCN(c2ccc(NC(=O)c3cc4ccccc4cc3OC)cc2C)CC1 | / | . | ? | ? | 8.5µM | ?
CC(C)C(=O)Nc1cccc(NC(=O)c2ccc(Cl)cc2Cl)c1 | . | . | . | . | ? | .
O=c1c2oc3ccccc3c2n(Cc2ccccc2F)c(=O)n1Cc1ccco1 | / | / | / | / | . | /
O=C(/C=C\Nc1ccccn1)c1ccc(Cl)cc1 | 1µM | 0.28µM | ? | 0.1µM | 0.19µM | ?
CS(=O)(=O)Nc1ccc(C2=NN(C(=O)c3ccco3)C(c3ccco3)C2)cc1 (stereo not given) | / | . | . | . | ? | ?
Cc1cc(C(=O)Nc2ccc(Cl)cc2)c(C)n1Cc1cccs1 | / | 0.71µM | 2.3µM | 0.32µM | 0.6µM | ?
CCn1c(SCC(=O)Nc2ccc3c(c2)OCCO3)nnc1-c1c[nH]c2ccccc12 | / | . | . | . | 13µM | .
C[C@@H]1CN([C@@H](C)CO)C(=O)c2cc(NS(=O)(=O)c3cccs3)ccc2O[C@H]1CN(C)Cc1ccc(C(F)(F)F)cc1 | / | / | . | / | / | 16.4µM
COc1ccc(C)cc1Nc1nc(N)c2cc(OC)c(OC)cc2n1 | . | . | . | . | ? | .
CCCC(=O)Nc1cccc(-c2nc3ccccc3o2)c1 | . | . | . | . | ? | .
Cc1ccc(CNC(=O)CCC(=O)c2cccs2)cc1 | . | . | . | . | . | .
O=c1c(C=NCCCn2ccnc2)c(-c2ccccc2)[nH]n1-c1nc2ccccc2s1 | / | . | ? | . | 17µM | .
Cc1cc(NC(=O)c2cccc(F)c2)ncc1NC(=O)c1ccco1 | 14.1µM | 1.26µM | 3.66µM | 2µM | 10.7µM | ?
Cc1ccc(C(=O)NCC(=O)N(C)CC(=O)Nc2c(Cl)cccc2Cl)s1 | / | . | . | . | . | .
COc1cnc(-c2ccccn2)nc1Sc1ccc(F)cc1 | . | . | . | . | . | 21µM
CCOc1cccc(C(=O)NC(=S)Nc2cccc(NC(=O)c3ccccc3Cl)c2)c1 | . | . | . | . | ? | 8.2µM
COc1cc(/C=N/Nc2nc(C)nc3c2cnn3-c2ccccc2)ccc1O | . | . | . | . | ? | 16µM
COc1ccc(N=Cc2cccc(C)c2O)cc1Cl | . | . | . | . | 26.9µM | .
NC(=O)c1ccc(OCC2CCCO2)cc1 (stereo not given) | / | . | . | . | . | .
Cc1cc(/C=C2/NC(=O)N(c3ccccc3)C2=O)c(C)n1C(C)C | 10µM | 3.2µM | ? | 1.6µM | 4.8µM | ?
CCN1C(=O)c2cccc3c(S(=O)(=O)Nc4ccccn4)ccc1c23 | ? | . | 21µM | . | . | ?
CCCc1nn(C)c(C(=O)Nc2ccc(C(C)(C)C)cc2)c1Cl | . | . | . | . | ? | .
Cc1cc(NC(=O)c2ccccc2)ccc1NC(=O)c1ccccc1Cl | / | . | . | . | ? | .
O=C(O)c1ccc(N=c2oc3cc(O)ccc3cc2C(=O)NCc2ccccc2)cc1 | . | . | . | . | ? | ?
SMILES | SMN2 splice enh | NPC1 prom act | ELG1 genotoxic | Rab9 prom act | FLuc counter | ELG1 repair inh
Cn1c(C(=O)NCc2ccccc2Cl)cc2sc(Cl)cc21 | 28µM | / | / | / | ? | /
COc1ccc(S(=O)(=O)Nc2cc(SCC(=O)O)c(O)c3ccccc23)cc1 | / | . | . | . | ? | 16.4µM
CCOC(=O)c1cc(-c2ccco2)nc2c1c(C)nn2-c1ccccc1 | . | . | . | . | . | ?
COc1ccc(CNC(=O)c2ccncc2)cc1 | / | . | . | . | . | .
CCCOc1cccc(C(=O)Nc2ccc3c(c2)OCCO3)c1 | / | 3.2µM | 2.3µM | ? | 0.95µM | ?
CC(=O)c1cccc(NC(=O)CSc2ccc(-c3sc(C)nc3C)nn2)c1 | / | . | . | . | 13µM | 23µM
CCOc1ccc(CCNC(=O)c2cn(C)c3ccc(S(=O)(=O)N4CCCCCC4)cc3c2=O)cc1OCC | . | / | / | / | . | /
CSc1ccc(/C=C2\C(=N)N3N=C(CC(=O)N4CCOCC4)SC3=NC2=O)cc1 | / | . | . | . | ? | .
Cc1ccsc1C(=O)NNC(=O)c1cccc(S(=O)(=O)N2CCCC2)c1 | / | . | . | . | . | .
COc1ccc(N(CC(=O)Nc2ccc3c(c2)OCO3)S(=O)(=O)c2ccccc2)cc1OC | / | . | . | . | . | ?
O=C(N/N=C/c1ccco1)c1cc(-c2ccncc2)nc2ccccc12 | / | . | . | . | ? | .
O=C(Nc1ccc(OC(F)F)c(Cl)c1)c1ccccn1 | 11.2µM | 1µM | 2.31µM | 0.631µM | 3.38µM | ?
Cc1cccc(NC(=O)c2cnn3c2NC(=C2CC2)C=C3C(F)F)n1 | / | / | / | / | . | /
O=C(COc1ccc(Cl)cc1Cl)NNC(=S)NCc1ccco1 | / | . | . | . | ? | .
CC(O)CCCCn1c(=O)c2c(ncn2C)n(C)c1=O (stereo not given) | . | / | / | / | / | /
O=C(Cn1nnc2ccccc21)OCc1ccccc1 | / | . | . | . | 21µM | .
Cc1ccc(-n2nc(CO)c(C(=O)NC(C)CCCc3ccccc3)n2)cc1 (stereo not given) | . | / | / | / | . | /
CN(C)S(=O)(=O)Oc1cccc(C(=O)Nc2cccc(Cl)c2)c1 | ? | ? | . | ? | 13.5µM | ?
